The experiment deals with T1, FLI1 (Homo sapiens, UniProt Q01543 1-452).
T1 sequence: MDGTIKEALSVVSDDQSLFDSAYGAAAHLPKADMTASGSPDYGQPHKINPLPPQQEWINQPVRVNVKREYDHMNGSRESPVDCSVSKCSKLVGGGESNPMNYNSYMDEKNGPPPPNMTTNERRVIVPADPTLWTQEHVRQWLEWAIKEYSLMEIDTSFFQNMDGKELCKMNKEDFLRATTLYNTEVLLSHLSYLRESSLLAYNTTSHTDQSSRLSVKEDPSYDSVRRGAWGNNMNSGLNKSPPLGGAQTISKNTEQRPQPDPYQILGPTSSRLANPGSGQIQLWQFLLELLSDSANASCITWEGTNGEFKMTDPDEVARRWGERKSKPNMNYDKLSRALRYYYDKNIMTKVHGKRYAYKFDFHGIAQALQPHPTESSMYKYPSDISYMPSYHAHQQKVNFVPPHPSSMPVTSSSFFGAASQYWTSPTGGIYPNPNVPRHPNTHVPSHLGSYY
The experiment is described as follows: DAPPL (digital affinity profiling via proximity ligation, sequencing); 10 mM Tris-HCl pH 7.5, 50 mM NaCl, 1 mM DTT, 4% glycerol, room temperature, 30 min; GST-TFs on glutathione beads, 16-mer random dsDNA library, 0.1% formaldehyde crosslink after washing; high values mean tight binding. Conditions: protein: recombinant; tags: N-terminal GST; dsDNA, one strand shown. In short, it runs like this: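 Human transcription factors were made in yeast as GST fusions, captured on glutathione beads and barcoded with DNA. With a tag-only sample included, the pool was incubated with 200 nmole of a random double-stranded 16-mer DNA library in Tris/NaCl/DTT/glycerol buffer at room temperature for 30 min, then crosslinked with 0.1% formaldehyde after washing, ligated by proximity, amplified and sequenced. For binding signal, each hexamer's read frequency for a factor is divided by its frequency for the tag-only sample.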
For TGGCAA, the binding signal is 1.23 fold enrichment (6-mer frequency, TF over GST control).

Consider AATAAC, for which the binding signal is 1.31 fold enrichment (6-mer frequency, TF over GST control).

With ATTTGT, the binding signal is 1.36 fold enrichment (6-mer frequency, TF over GST control).

For CTGGCA, the binding signal is 1.33 fold enrichment (6-mer frequency, TF over GST control).

On to GCTTAT, for which the binding signal is 1.33 fold enrichment (6-mer frequency, TF over GST control).

In the case of TGTCTA, the binding signal was 1.2 fold enrichment (6-mer frequency, TF over GST control).

Turning to GCCGAT, the binding signal is 1.14 fold enrichment (6-mer frequency, TF over GST control).

In the case of ATTGGG, the binding signal is 1.23 fold enrichment (6-mer frequency, TF over GST control).

On to TTGATC, for which the binding signal was 1.21 fold enrichment (6-mer frequency, TF over GST control).

AATCGC: the binding signal was 1.12 fold enrichment (6-mer frequency, TF over GST control).

As to CCTCTC, the binding signal is 1.51 fold enrichment (6-mer frequency, TF over GST control).

With CCTCTT, the binding signal is 1.5 fold enrichment (6-mer frequency, TF over GST control).

As to TTTGGA, the binding signal was 1.15 fold enrichment (6-mer frequency, TF over GST control).

For the sequence TCTACA, the binding signal was 1.12 fold enrichment (6-mer frequency, TF over GST control).

In the case of TCTCGC, the binding signal was 1.82 fold enrichment (6-mer frequency, TF over GST control).

As to CTGATG, the binding signal is 1.75 fold enrichment (6-mer frequency, TF over GST control).

Take CTGATC: the binding signal is 1.16 fold enrichment (6-mer frequency, TF over GST control).

As for CTCATC, the binding signal is 1.5 fold enrichment (6-mer frequency, TF over GST control).

Regarding ATATTT, the binding signal is 1.6 fold enrichment (6-mer frequency, TF over GST control).

TACAAT: the binding signal was 1.29 fold enrichment (6-mer frequency, TF over GST control).

On to CACTTG, for which the binding signal is 1.36 fold enrichment (6-mer frequency, TF over GST control).

As to TACGTT, the binding signal is 1.29 fold enrichment (6-mer frequency, TF over GST control).

Regarding CATTCG, the binding signal is 1.25 fold enrichment (6-mer frequency, TF over GST control).

With CCTTCG, the binding signal is 1.31 fold enrichment (6-mer frequency, TF over GST control).

As for TGACCT, the binding signal is 1.75 fold enrichment (6-mer frequency, TF over GST control).

Turning to TATAAC, the binding signal is 1.22 fold enrichment (6-mer frequency, TF over GST control).

For the sequence CTTTCA, the binding signal was 1.45 fold enrichment (6-mer frequency, TF over GST control).

Consider AATATT, for which the binding signal was 1.39 fold enrichment (6-mer frequency, TF over GST control).

For CTTGCA, the binding signal was 1.33 fold enrichment (6-mer frequency, TF over GST control).

As for TTGCGG, the binding signal was 1.37 fold enrichment (6-mer frequency, TF over GST control).

In the case of TCTGTT, the binding signal was 1.41 fold enrichment (6-mer frequency, TF over GST control).

For TCCTGG, the binding signal was 1.66 fold enrichment (6-mer frequency, TF over GST control).

For the sequence CGAAAA, the binding signal was 1.07 fold enrichment (6-mer frequency, TF over GST control).

As to TAATCC, the binding signal was 1.29 fold enrichment (6-mer frequency, TF over GST control).

With TTTCTT, the binding signal is 1.42 fold enrichment (6-mer frequency, TF over GST control).

Consider CTCAGC, for which the binding signal is 1.15 fold enrichment (6-mer frequency, TF over GST control).

Regarding ACTTGT, the binding signal is 1.27 fold enrichment (6-mer frequency, TF over GST control).

Turning to CTTCTA, the binding signal is 1.39 fold enrichment (6-mer frequency, TF over GST control).

As to TTCGAT, the binding signal is 1.32 fold enrichment (6-mer frequency, TF over GST control).

Take TCTCCG: the binding signal was 1.51 fold enrichment (6-mer frequency, TF over GST control).

The values are drawn from PMC7862700, “An all-to-all approach to the identification of sequence-specific readers for epigenetic DNA modifications on cytosine”.
